# Assay results: PubChem BioAssay (NCATS)
# Results filed as inconclusive are left out. A call without a number means that no potency is given here. A number with no mark means an inactive call. Calls of active or inactive are those of the source. Calls come from the whole dose curve; as a rule, active = well fitted inhibition curve with a large enough effect; inconclusive = small, poorly fitted or top-dose-only effect; inactive = flat fitted curve, though single readings scatter.
# How the values were obtained:
# [1] = qHTS profiling for inhibitors of Plasmodium falciparum proliferation (AID 504749); for all read-outs here: nearly all actives have a fitted effect of over 60% in size; conditions: P. falciparum in erythrocytes, SYBR Green DNA, 72 h; for activity, negative = inhibition: at 28.7 µM (top of the series)
# Summary of the method: (§1)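 Readout was DNA-dye fluorescence from lysed cultures, ex 485/em 535 nm. Parasitized red cells had grown 72 h with compound; data scaled between 0.29 uM artemisinin and DMSO wells and corrected using vehicle-only plates.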
# [2] = system: 3D7; test: as above; conditions: P. falciparum in erythrocytes, SYBR Green DNA, 72 h; series mostly up to 28.7 µM
# Summary of the method: as §1
# [3] = system: 7G8; test: as above; conditions: P. falciparum in erythrocytes, SYBR Green DNA, 72 h; series mostly up to 28.7 µM
# Summary of the method: as §1
# [4] = system: AA1029; test: as above; conditions: P. falciparum in erythrocytes, SYBR Green DNA, 72 h; series mostly up to 28.7 µM
# Summary of the method: as §1
# [5] = system: AS120; test: as above; conditions: P. falciparum in erythrocytes, SYBR Green DNA, 72 h; series mostly up to 28.7 µM
# Summary of the method: as §1
# [6] = system: ATS189; test: as above; conditions: P. falciparum in erythrocytes, SYBR Green DNA, 72 h; series mostly up to 28.7 µM
# Summary of the method: as §1
# [7] = system: ATS95; test: as above; conditions: P. falciparum in erythrocytes, SYBR Green DNA, 72 h; series mostly up to 28.7 µM
# Summary of the method: as §1
# [8] = system: C2A; test: as above; conditions: P. falciparum in erythrocytes, SYBR Green DNA, 72 h; series mostly up to 28.7 µM
# Summary of the method: as §1
# [9] = system: CP185; test: as above; conditions: P. falciparum in erythrocytes, SYBR Green DNA, 72 h; series mostly up to 28.7 µM
# Summary of the method: as §1
# [10] = system: CP191; test: as above; conditions: P. falciparum in erythrocytes, SYBR Green DNA, 72 h; series mostly up to 28.7 µM
# Summary of the method: as §1
# [11] = system: CP192; test: as above; conditions: P. falciparum in erythrocytes, SYBR Green DNA, 72 h; series mostly up to 28.7 µM
# Summary of the method: as §1
# [12] = system: CP194; test: as above; conditions: P. falciparum in erythrocytes, SYBR Green DNA, 72 h; series mostly up to 28.7 µM
# Summary of the method: as §1
# [13] = system: CP201; test: as above; conditions: P. falciparum in erythrocytes, SYBR Green DNA, 72 h; series mostly up to 28.7 µM
# Summary of the method: as §1
# [14] = system: CP211; test: as above; conditions: P. falciparum in erythrocytes, SYBR Green DNA, 72 h; series mostly up to 28.7 µM
# Summary of the method: as §1
# [15] = system: CP215; test: as above; conditions: P. falciparum in erythrocytes, SYBR Green DNA, 72 h; series mostly up to 28.7 µM
# Summary of the method: as §1
# [16] = system: CP217; test: as above; conditions: P. falciparum in erythrocytes, SYBR Green DNA, 72 h; series mostly up to 28.7 µM
# Summary of the method: as §1
# [17] = system: CP237; test: as above; conditions: P. falciparum in erythrocytes, SYBR Green DNA, 72 h; series mostly up to 28.7 µM
# Summary of the method: as §1
# [18] = system: CP203; test: as above; conditions: P. falciparum in erythrocytes, SYBR Green DNA, 72 h; series mostly up to 28.7 µM
# Summary of the method: as §1
# Potency is the fitted concentration of half-maximal effect.
smiles,measurement,setting,value
OCCOc1ccccc1,"activity, negative = inhibition",[1]; parasite line A,10.1%
same,"activity, negative = inhibition",[1]; parasite line B,6.31%
same,Potency,[2],inactive
same,Potency,[3],inactive
same,Potency,[4],inactive
same,Potency,[5],inactive
same,Potency,[6],inactive
same,Potency,[7],inactive
same,Potency,[8],inactive
same,Potency,[9],inactive
same,Potency,[10],inactive
same,Potency,[11],inactive
same,Potency,[12],inactive
same,Potency,[13],inactive
same,Potency,[14],inactive
same,Potency,[15],inactive
same,Potency,[16],inactive
same,Potency,[17],inactive
CC1NCCOC1c1ccccc1 (stereo unspecified),"activity, negative = inhibition",[1]; parasite line A,8.85%
same,"activity, negative = inhibition",[1]; parasite line B,5.03%
same,Potency,[2],inactive
same,Potency,[3],inactive
same,Potency,[4],inactive
same,Potency,[5],inactive
same,Potency,[6],inactive
same,Potency,[7],inactive
same,Potency,[8],inactive
same,Potency,[9],inactive
same,Potency,[10],inactive
same,Potency,[11],inactive
same,Potency,[12],inactive
same,Potency,[13],inactive
same,Potency,[14],inactive
same,Potency,[15],inactive
same,Potency,[16],inactive
Nc1ccncc1,"activity, negative = inhibition",[1]; parasite line A,15.2%
same,"activity, negative = inhibition",[1]; parasite line B,1.68%
same,Potency,[2],inactive
same,Potency,[3],inactive
same,Potency,[4],inactive
same,Potency,[5],inactive
same,Potency,[6],inactive
same,Potency,[7],inactive
same,Potency,[8],inactive
same,Potency,[9],inactive
same,Potency,[10],inactive
same,Potency,[11],inactive
same,Potency,[12],inactive
same,Potency,[13],inactive
same,Potency,[14],inactive
same,Potency,[15],inactive
same,Potency,[16],inactive
same,Potency,[17],inactive
CC(=O)[C@H]1CC[C@H]2[C@@H]3CC[C@H]4C[C@H](O)CC[C@]4(C)[C@H]3C(=O)C[C@]12C,"activity, negative = inhibition",[1]; parasite line A,10.2%
same,"activity, negative = inhibition",[1]; parasite line B,12.3%
same,Potency,[2],inactive
same,Potency,[3],inactive
same,Potency,[4],inactive
same,Potency,[5],inactive
same,Potency,[6],inactive
same,Potency,[7],inactive
same,Potency,[8],inactive
same,Potency,[9],inactive
same,Potency,[10],inactive
same,Potency,[11],inactive
same,Potency,[12],inactive
same,Potency,[13],inactive
same,Potency,[18],inactive
same,Potency,[14],inactive
same,Potency,[15],inactive
same,Potency,[16],inactive
same,Potency,[17],inactive
CC[N+](CC)(CC)CC,"activity, negative = inhibition",[1]; parasite line A,15.6%
same,"activity, negative = inhibition",[1]; parasite line B,17.3%
same,Potency,[2],inactive
same,Potency,[3],inactive
same,Potency,[4],inactive
same,Potency,[5],inactive
same,Potency,[6],inactive
same,Potency,[7],inactive
same,Potency,[8],inactive
same,Potency,[9],inactive
same,Potency,[10],inactive
same,Potency,[11],inactive
same,Potency,[12],inactive
same,Potency,[13],inactive
same,Potency,[14],inactive
same,Potency,[16],inactive
same,Potency,[17],inactive
O=C1NCN(c2ccccc2)C12CCN(CC1COc3ccccc3O1)CC2 (stereo unspecified),"activity, negative = inhibition",[1]; parasite line A,-17.5%
same,"activity, negative = inhibition",[1]; parasite line B,5.67%
same,Potency,[2],inactive
same,Potency,[3],12.6 µM (active)
same,Potency,[4],inactive
same,Potency,[5],inactive
same,Potency,[6],inactive
same,Potency,[7],inactive
same,Potency,[8],inactive
same,Potency,[9],inactive
same,Potency,[10],inactive
same,Potency,[11],inactive
same,Potency,[12],inactive
same,Potency,[13],inactive
same,Potency,[14],inactive
same,Potency,[15],inactive
same,Potency,[16],inactive
Cc1ncc(CNC(=O)N(CCCl)N=O)c(N)n1,"activity, negative = inhibition",[1]; parasite line A,6.89%
same,"activity, negative = inhibition",[1]; parasite line B,3.28%
same,Potency,[2],inactive
same,Potency,[3],inactive
same,Potency,[4],inactive
same,Potency,[5],inactive
same,Potency,[6],inactive
same,Potency,[7],inactive
same,Potency,[8],inactive
same,Potency,[9],inactive
same,Potency,[10],inactive
same,Potency,[11],inactive
same,Potency,[12],inactive
same,Potency,[13],inactive
same,Potency,[18],inactive
same,Potency,[14],inactive
same,Potency,[15],inactive
same,Potency,[16],inactive
same,Potency,[17],inactive
Clc1cccc(N2CCNCC2)c1,"activity, negative = inhibition",[1]; parasite line A,9.32%
same,"activity, negative = inhibition",[1]; parasite line B,8.49%
same,Potency,[2],inactive
same,Potency,[4],inactive
same,Potency,[5],inactive
same,Potency,[6],inactive
same,Potency,[7],inactive
same,Potency,[8],inactive
same,Potency,[9],inactive
same,Potency,[10],inactive
same,Potency,[11],inactive
same,Potency,[13],inactive
same,Potency,[18],inactive
same,Potency,[15],inactive
same,Potency,[16],inactive
Cc1ccc(-c2nc3ccc(C)cn3c2CC(=O)N(C)C)cc1,"activity, negative = inhibition",[1]; parasite line A,-4.35%
same,"activity, negative = inhibition",[1]; parasite line B,-1.84%
same,Potency,[2],inactive
same,Potency,[3],inactive
same,Potency,[4],inactive
same,Potency,[5],inactive
same,Potency,[6],inactive
same,Potency,[7],inactive
same,Potency,[8],inactive
same,Potency,[9],inactive
same,Potency,[11],inactive
same,Potency,[12],inactive
same,Potency,[13],inactive
same,Potency,[18],inactive
same,Potency,[14],inactive
same,Potency,[15],inactive
same,Potency,[16],inactive
same,Potency,[17],inactive
N#CC(C#N)=Cc1ccc(O)c(O)c1,"activity, negative = inhibition",[1]; parasite line A,-14.1%
same,"activity, negative = inhibition",[1]; parasite line B,-25.8%
same,Potency,[2],inactive
same,Potency,[3],8.91 µM (active)
same,Potency,[4],inactive
same,Potency,[5],inactive
same,Potency,[6],inactive
same,Potency,[7],inactive
same,Potency,[8],inactive
same,Potency,[9],inactive
same,Potency,[11],inactive
same,Potency,[12],inactive
same,Potency,[13],inactive
same,Potency,[18],inactive
same,Potency,[14],inactive
same,Potency,[16],inactive
same,Potency,[17],inactive
CCOC(=O)C1(c2ccccc2)CCN(CCC(C#N)(c2ccccc2)c2ccccc2)CC1,Potency,[1]; parasite line A,2.51 µM (active)
same,Potency,[1]; parasite line B,3.16 µM (active)
same,Potency,[2],2.51 µM (active)
same,Potency,[3],2.24 µM (active)
same,Potency,[4],3.16 µM (active)
same,Potency,[5],2.24 µM (active)
same,Potency,[6],3.55 µM (active)
same,Potency,[7],3.55 µM (active)
same,Potency,[8],3.55 µM (active)
same,Potency,[9],3.16 µM (active)
same,Potency,[10],3.16 µM (active)
same,Potency,[11],4.78 µM (active)
same,Potency,[13],4.26 µM (active)
same,Potency,[15],4.26 µM (active)
same,Potency,[16],3.16 µM (active)
same,Potency,[17],3.98 µM (active)
CC(C)(C)CC(C)(C)c1ccc(O)cc1,"activity, negative = inhibition",[1]; parasite line A,-18.1%
same,Potency,[2],inactive
same,Potency,[3],12.6 µM (active)
same,Potency,[4],inactive
same,Potency,[6],inactive
same,Potency,[7],inactive
same,Potency,[8],inactive
same,Potency,[9],inactive
same,Potency,[10],inactive
same,Potency,[11],inactive
same,Potency,[12],inactive
same,Potency,[13],inactive
same,Potency,[14],inactive
same,Potency,[15],inactive
same,Potency,[16],inactive
same,Potency,[17],inactive
Oc1cc(Cl)ccc1Oc1ccc(Cl)cc1Cl,Potency,[1]; parasite line A,11.2 µM (active)
same,Potency,[1]; parasite line B,5.01 µM (active)
same,Potency,[2],11.2 µM (active)
same,Potency,[3],1.12 µM (active)
same,Potency,[4],7.94 µM (active)
same,Potency,[5],3.98 µM (active)
same,Potency,[6],7.08 µM (active)
same,Potency,[7],10 µM (active)
same,Potency,[10],11.2 µM (active)
same,Potency,[11],12 µM (active)
same,Potency,[12],13.5 µM (active)
same,Potency,[15],13.5 µM (active)
same,Potency,[16],7.94 µM (active)
same,Potency,[17],7.08 µM (active)
